PubChem BioAssay (NCATS)
Results filed as inconclusive are left out. The source made the active and inactive calls. The call rests on the fitted dose curve; in most records, active means well fitted inhibition curve with a large enough effect; inconclusive means small, poorly fitted or top-dose-only effect; inactive means flat fitted curve, though single readings scatter. Where a SMILES comes first, the peptide text is derived from it. [ ]: non-standard residue; d: D form. Ala(indol-2-yl) = N[C@@H](Cc1cc2ccccc2[nH]1)C(=O)O; Aib = CC(C)(N)C(=O)O

molecular target: Glutathione peroxidase 1 (Homo sapiens) (UniProt P07203); assay: Primary qHTS Assay for Inhibitors of Recombinant Selenoprotein Glutathione Peroxidase 1 (GPX1) (AID 1845191); details: recombinant GPX1, GR-coupled NADPH fluorescence, 15 min; series mostly up to 48.8 µM; activity, negative = inhibition: at the top concentration; further: nearly all actives have a fitted effect of over 65% in size
Summary of the method: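 Recombinant GPX1 (10 nM final) was preincubated with compound for 30 min at room temperature, then reacted with 1 mM GSH, 0.5 mM CHP, 0.5 mM NADPH and 100 nM glutathione reductase; NADPH fluorescence (340/450 nm) was read at 0 and 15 min.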
On the % scale 0 is the no-effect control and ±100 the full control effect.

Glutathione peroxidase 1 (Homo sapiens), sequence (P07203 whole entry, looked up): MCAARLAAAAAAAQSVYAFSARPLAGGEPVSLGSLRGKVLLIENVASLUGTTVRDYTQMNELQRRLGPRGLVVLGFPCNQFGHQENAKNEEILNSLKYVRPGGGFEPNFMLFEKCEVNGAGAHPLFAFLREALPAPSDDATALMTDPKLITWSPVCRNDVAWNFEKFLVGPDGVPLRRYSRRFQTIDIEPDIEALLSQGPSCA

Compound	activity, negative = inhibition	outcome	Potency
CO[C@H]1C[C@H](O[C@H]2CC[C@@]3(C)C(=CCC4C3CC[C@]3(C)[C@@H](C5=CC(=O)OC5)CC[C@]43O)C2)O[C@@H](C)[C@@H]1O[C@@H]1O[C@H](CO[C@@H]2O[C@H](CO)[C@@H](O)[C@H](O)[C@H]2O)[C@@H](O)[C@H](O)[C@H]1O (some centres not stated)	-15.5% [at 15.3 µM] (inactive)		
C=C1[C@@H](C)[C@H]2[C@H](Cc3ccccc3)NC(=O)[C@]23[C@H](OC(C)=O)/C=C/[C@](C)(O)C(=O)[C@@H](C)C/C=C/[C@H]3[C@@H]1O		inactive	
CC(=O)OC[C@]12C[C@H](OC(=O)CC(C)C)C(C)=C[C@H]1O[C@@H]1[C@H](O)C[C@@]2(C)[C@]12CO2		inactive [at 27.7 µM]	
COc1ccc2c3c([nH]c2c1)C(C=C(C)C)N1C(=O)C2CCCN2C(=O)C1C3 (configuration not stated)	-12.1% [at 27.7 µM] (inactive)		
CC(C)(NC(=O)[C@@H](N)Cc1ccc(O)cc1)C(=O)N[C@@H](Cc1cc2ccccc2[nH]1)C(=O)N[C@@H](Cc1ccccc1)C(=O)O (H-Y[Aib][Ala(indol-2-yl)]F-OH)	0.29% [at 9.52 µM] (inactive)		
C[C@]12CC[C@H](O)C[C@H]1CC[C@@H]1[C@@H]2[C@H](O)C(=O)[C@]2(C)[C@@H](c3ccc(=O)oc3)CC[C@]12O	-1.99% (inactive)		
CC[C@H]1C2CC3[C@@H]4N(C)c5ccccc5[C@]45C[C@@H]([C@H]2[C@H]5O)N3[C@@H]1O	-12.5% [at 27.7 µM] (inactive)		
CC(=O)OC[C@]12C[C@H](OC(=O)CC(C)C)C(C)=C[C@H]1O[C@@H]1[C@H](O)[C@@H](OC(C)=O)[C@@]2(C)[C@@]12CO2	0.0777% [at 27.7 µM] (inactive)		
CC1=C[C@H]2O[C@@H]3C[C@H]4OC(=O)/C=C/C=C/C(=O)OCC/C(C)=C/C(=O)OC[C@@]2(CC1)[C@]4(C)[C@]31CO1		inactive [at 27.7 µM]	
C=C(CO)C(=O)O[C@H]1CC(=C)[C@@H]2C[C@H](O)C(=C)[C@@H]2[C@H]2OC(=O)C(=C)[C@@H]21		inactive [at 27.7 µM]	
O=C(OC[C@H]1O[C@@H](Oc2ccc(O)cc2CO)[C@H](O)[C@@H](O)[C@@H]1O)c1ccccc1	-15.1% [at 27.7 µM] (inactive)		
CC[C@@]1(O)C(=O)OCc2c1cc1n(c2=O)Cc2cc3c(OC)cccc3nc2-1	-24.5% [at 27.7 µM] (inactive)		
CC(=O)OC[C@]12C[C@H](O)C(C)=C[C@H]1O[C@@H]1[C@H](O)[C@@H](O)[C@@]2(C)[C@]12CO2		inactive [at 27.7 µM]	
CC[C@H]1C[C@@H]2CC[C@@H](O2)[C@@H](C)C(=O)O[C@H](CC)C[C@H]2CC[C@H](O2)[C@H](C)C(=O)O[C@@H](C)C[C@@H]2CC[C@@H](O2)[C@@H](C)C(=O)O[C@H](CC)C[C@H]2CC[C@H](O2)[C@H](C)C(=O)O1	1.95% [at 15.3 µM] (inactive)		
C[C@H]1O[C@@H](n2cnc3c(N)ncnc32)C[C@@H]1O		inactive	
CO[C@H]1[C@@H](O)[C@@H](C)O[C@@H](O[C@@H]2C=C3C(OC(C)=O)CC4(O)C(CC[C@]5(C)[C@@H](C6=CC(=O)OC6)CC[C@]45O)[C@@]3(C)CC2)[C@@H]1O (some centres not stated)		inactive [at 15.3 µM]	
CN(C)c1cc2c(cc1Sc1nc3c(N)nccc3n1CCNCC(C)(C)C)OCO2			inactive
